From the supplement of paper PMC7366291 come the findings set out here.

What all share (conditions): 25 µM; exposure: 24-48 hpf
The subject of experiment [1] is Danio rerio Tg(wt1b:EGFP) embryo, pronephros. The experiment in a line: glomerular separation, fold change vs DMSO control; higher = glomeruli further apart (abnormal). Summed up: (§1)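 Dechorionated Tg(wt1b:EGFP) zebrafish embryos were exposed to 25 μM compound in 0.5% DMSO, HEPES-buffered E3 with 0.003% PTU, from 24 to 48 hpf at 28.5°C. Pronephroi were imaged dorsally in agarose-filled 96-well plates (470 nm, 10 z-slices). On maximum projections, 16 reference points were set manually in Fiji and a macro computed distances and angles. Values more than 2 SD from the feature mean were excluded. Each feature is a fold change relative to the mean of same-day DMSO controls.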

For experiment [2] the test system is unchanged. Kind of experiment: glomerular width (mean of left and right), fold change vs DMSO control; higher = wider glomerulus. The essentials:
as §1

The test system is the same in experiment [3]. The experiment in a line: fraction of imaged embryos annotated as normal kidney; higher = less nephrotoxic; extreme values may be limits of the assay. Summed up:
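Dechorionated Tg(wt1b:EGFP) zebrafish embryos were incubated with 25 μM compound in 0.5% DMSO, 5 mM HEPES-buffered E3 and 0.003% PTU from 24 to 48 hpf at 28.5°C. Pronephroi were then imaged by widefield fluorescence, and the fraction of embryos per treatment assigned by hand to the normal-kidney category is given.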

The test system is the same in experiment [4]. The experiment in a line: pronephric angle neck segment to proximal convoluted tubule (mean of left and right), fold change vs DMSO control; higher = larger pronephric angle. Summed up:
as §1

Structures can show the parent of a compound that is named as a salt. ± gives the standard deviation or the standard deviation of the averaged measurements.

Consider `CCCCC(O)c1ccccc1` (centres undefined) [Fenipentol], for which the glomerular separation in experiment [1] worked out at 1.17 ± 0.29. Besides, the glomerular width in experiment [2] came out at 0.993 ± 0.03. Moreover, the “fraction of imaged embryos annotated as normal kidney” value (“fraction of imaged embryos annotated” for short) in experiment [3] amounted to 0.833. The “pronephric angle neck segment” value in experiment [4] was 0.967 ± 0.017.
The like results for `CC(=O)Oc1cccc2c1C(=O)c1c(OC(C)=O)cc(C(=O)O)cc1C2=O` [Diacerein] were, in that order, 0.691 ± 0.2, 1.1 ± 0.046, 0.833 and 1.02 ± 0.021.
Regarding `O=C(O)c1cccnc1` [Niacin], in experiment [1], the glomerular separation was 0.706 ± 0.25. The glomerular width in experiment [2] was found to be 1.04 ± 0.063. For the same molecule, the “fraction of imaged embryos annotated” value in experiment [3] is 0.917. In addition, the “pronephric angle neck segment” value in experiment [4] worked out at 0.992 ± 0.032.
The like results for `O=C1c2ccccc2S(=O)(=O)N1CCCCN1CCN(c2ncccn2)CC1` [Ipsapirone] were, in that order, 1.28 ± 0.67, 0.908 ± 0.038, 0.917 and 1.054 ± 0.0035.
The like results for `CCCCCCC[N+](CC)(CC)CCCCc1ccc(Cl)cc1` [Clofilium tosylate] were, in that order, 0.78 ± 0.37, 1.04 ± 0.059, 0.583 and 0.9834 ± 0.0086.
As for `O=C(O)c1cn(C2CC2)c2cc(N3CCNCC3)c(F)cc2c1=O` [Ciprofloxacin hydrochloride monohydrate], in experiment [1], the glomerular separation stood at 0.914 ± 0.36. This molecule returned a glomerular width in experiment [2] of 0.94012 ± 0.00024. In addition, the “fraction of imaged embryos annotated” value in experiment [3] worked out at 0.833. The “pronephric angle neck segment” value in experiment [4] was determined as 0.988 ± 0.023.
The like results for `Cc1cc(C2CCCCC2)n(O)c(=O)c1` [Ciclopirox ethanolamine] were, in that order, 6.61 ± 0.93, 0.503 ± 0.058, 0 and 1.68 ± 0.05.
With `NS(=O)(=O)c1cc(C(=O)O)cc(N2CCCC2)c1Oc1ccccc1` [Piretanide], the glomerular separation in experiment [1] amounted to 1.08 ± 0.68. Moreover, the glomerular width in experiment [2] is 1.02 ± 0.048. The “fraction of imaged embryos annotated” value in experiment [3] came to 0.917. For the same molecule, in experiment [4], the “pronephric angle neck segment” value was found to be 1.03 ± 0.038.
As for `CN(C)CCOC1=Cc2ccccc2Sc2ccc(Cl)cc21` [Zotepine], in experiment [1], the glomerular separation amounted to 0.933 ± 0.24. This molecule also registered a glomerular width in experiment [2] of 0.983 ± 0.065. Besides, the “fraction of imaged embryos annotated” value in experiment [3] came out at 0.75. Also, the “pronephric angle neck segment” value in experiment [4] came out at 1.08 ± 0.11.
In experiment [1], `CS(=O)(=O)c1ccc([C@@H](O)[C@@H](CO)NC(=O)C(Cl)Cl)cc1` [Thiamphenicol] yielded a glomerular separation of 0.938 ± 0.22. For the same molecule, the glomerular width in experiment [2] came to 1.03 ± 0.024. Besides, the “fraction of imaged embryos annotated” value in experiment [3] was 1. The “pronephric angle neck segment” value in experiment [4] is 0.978 ± 0.025.
The like results for `CCCOc1cc(N)ccc1C(=O)OCCN(CC)CC` [Propoxycaine hydrochloride] were, in that order, 0.859 ± 0.24, 0.982 ± 0.023, 0.917 and 1.01 ± 0.023.
